A short description of assay [1]: AP1 Signaling Pathway (AID 357; active means well fitted curve in either direction with a large enough effect, not every such curve was filed as active; further: on the % scale 0 is the no-effect control and ±100 the full control effect). The note with it: ME-180 AP-1-bla reporter, EGF-induced, beta-lactamase ratio, 5 h; at 7.69 µM (top of the series) unless noted. The procedure, abridged: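 In this screen, ME-180 cells in Opti-MEM with 0.5% dialyzed FBS received EC50 EGF and compound titrations for 5 h. AP-1 reporter beta-lactamase was detected via CCF4 ratio, giving AC50 for positive and negative modulators.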

For assay [2], the target named is Cytochrome P450 1A2 (Homo sapiens) (UniProt P05177). Description: p450-cyp1a2 (AID 410; calls by dose curve; further: potency means the concentration at half of the fitted maximal effect). A digest of the protocol: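 O-Demethylation of luciferin 6' methyl ether by human CYP1A2 is monitored as luciferase luminescence. Substrate sits at Km (100uM); enzyme is 20nM. Values are scaled to 57 uM furafylline as maximal inhibition.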
Cytochrome P450 1A2 (Homo sapiens), sequence (P05177 whole entry, looked up): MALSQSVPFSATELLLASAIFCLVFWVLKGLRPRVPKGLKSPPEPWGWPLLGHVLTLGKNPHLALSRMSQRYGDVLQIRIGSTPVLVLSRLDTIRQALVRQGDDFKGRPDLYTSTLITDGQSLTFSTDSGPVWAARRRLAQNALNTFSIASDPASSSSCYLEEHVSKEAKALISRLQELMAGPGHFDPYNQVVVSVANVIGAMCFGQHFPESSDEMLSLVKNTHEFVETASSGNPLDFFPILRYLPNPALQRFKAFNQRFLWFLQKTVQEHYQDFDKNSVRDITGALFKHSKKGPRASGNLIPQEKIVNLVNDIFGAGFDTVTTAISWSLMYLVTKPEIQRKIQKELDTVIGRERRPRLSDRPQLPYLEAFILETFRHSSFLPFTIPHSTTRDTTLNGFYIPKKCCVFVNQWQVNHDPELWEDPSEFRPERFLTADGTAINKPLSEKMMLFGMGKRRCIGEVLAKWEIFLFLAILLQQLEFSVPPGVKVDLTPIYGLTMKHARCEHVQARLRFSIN
A short description of assay [3]: Stat Signaling Pathway (AID 446; active means well fitted curve in either direction with a large enough effect, not every such curve was filed as active;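 further: ME-180 cervical cancer cells given 40 pM IL-6 alongside compound; SIE-controlled beta-lactamase reporter measured as 460/530 nm FRET emission ratio; on the % scale 0 is the no-effect control and ±100 the full control effect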). A digest of the protocol: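 FRET read-out (405 nm excitation, 460/530 nm emission) of a beta-lactamase reporter under a STAT-inducible element in ME-180 cervical carcinoma cells. Cells with compound receive 40 pM IL-6 for 5 h. Values are normalised to AC90 stimulation and AC90 JAK-inhibitor controls.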
In assay [4] the target is Glucocorticoid receptor (Homo sapiens) (UniProt P04150). Briefly: GR-GFP Redistribution (AID 450;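 active means compounds whose dose series gives a full or clear partial fitted curve of increased nuclear translocation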; further: potency means the concentration at half of the fitted maximal effect). The note with it: U2OS GR-GFP nuclear translocation, laser cytometry, 2 h.
Glucocorticoid receptor (Homo sapiens), sequence (P04150 whole entry, looked up, the tested form may be a part): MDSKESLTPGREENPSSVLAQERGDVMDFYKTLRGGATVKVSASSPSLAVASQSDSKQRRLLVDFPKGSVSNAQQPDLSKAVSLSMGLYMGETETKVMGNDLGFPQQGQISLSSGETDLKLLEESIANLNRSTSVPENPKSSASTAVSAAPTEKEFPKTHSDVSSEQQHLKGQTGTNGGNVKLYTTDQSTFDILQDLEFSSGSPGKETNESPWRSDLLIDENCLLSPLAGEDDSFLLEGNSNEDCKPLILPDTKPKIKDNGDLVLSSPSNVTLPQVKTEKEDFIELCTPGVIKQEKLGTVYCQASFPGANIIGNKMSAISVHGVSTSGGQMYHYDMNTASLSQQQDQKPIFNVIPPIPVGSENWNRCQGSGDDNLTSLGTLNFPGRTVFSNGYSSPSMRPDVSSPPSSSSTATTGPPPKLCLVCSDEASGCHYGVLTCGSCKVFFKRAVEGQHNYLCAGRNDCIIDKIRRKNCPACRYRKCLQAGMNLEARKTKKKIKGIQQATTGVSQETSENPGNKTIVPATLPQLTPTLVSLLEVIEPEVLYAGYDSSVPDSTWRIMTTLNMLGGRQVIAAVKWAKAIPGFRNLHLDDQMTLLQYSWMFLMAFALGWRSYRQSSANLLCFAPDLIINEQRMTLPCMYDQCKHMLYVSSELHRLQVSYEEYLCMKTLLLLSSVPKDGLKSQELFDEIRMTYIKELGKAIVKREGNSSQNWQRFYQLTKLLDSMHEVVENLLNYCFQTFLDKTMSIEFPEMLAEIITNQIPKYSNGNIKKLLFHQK
The target is the same in assay [5]. Description: GR-EFC Redistribution (AID 451; calls by dose curve; further: potency means the concentration at half of the fitted maximal effect). The note with it: CHO-K1 GR-EFC translocation, beta-gal luminescence, 2 h. A digest of the protocol: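 Translocation of GR-ED fusion to nuclear EA restores b-gal, read by luminescence after 1 h room-temperature detection. Engineered CHO-K1 biosensor cells, 1,000/well, exposed 2 h at 37 C to titrations up to 46 uM final.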

Assay [6] concerns the target Mitogen-activated protein kinase 10 (Mus musculus) (UniProt Q61831). Briefly: JNK3 AlphaScreen Assay (AID 530; active means well fitted curve in either direction with a large enough effect, not every such curve was filed as active;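 further: kinase came from lysate of stimulated human HepG2 cells; signal reports phosphorylation of biotinylated GST-cJun 1-79 at Ser73 with 10 µM ATP; on the % scale 0 is the no-effect control and ±100 the full control effect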). The procedure, abridged:
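qHTS titrations with 15 min compound pre-incubation before adding ATP (10 uM final). Read-out: AlphaScreen of Ser73-phosphorylated biotin-GST-cJun using HepG2 lysate JNK3 activated by IL-1β and TNFα.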
Background: In Alpha technology, singlet oxygen from a donor bead excites a nearby acceptor bead.

For assay [7], the target named is 3',5'-cyclic-AMP phosphodiesterase 4B (Homo sapiens) (UniProt Q07343). Briefly: qHTS Assay for Inhibitors of PDE-IV (AID 607; active means well fitted activation curve with a large enough effect in the main read-out, with a control signal flat, not every such curve was filed as active; further: % of control where 0% means no effect). A digest of the protocol: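 Cell-based read-out of cAMP via a modified cyclic nucleotide-gated channel and membrane potential dye (535/590 nm) in HEK293 cells expressing PDE4 endogenously. Compounds tested up to 22.9 uM final; 100 uM RO 20-1724 reference.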
3',5'-cyclic-AMP phosphodiesterase 4B (Homo sapiens), sequence (Q07343 whole entry, looked up): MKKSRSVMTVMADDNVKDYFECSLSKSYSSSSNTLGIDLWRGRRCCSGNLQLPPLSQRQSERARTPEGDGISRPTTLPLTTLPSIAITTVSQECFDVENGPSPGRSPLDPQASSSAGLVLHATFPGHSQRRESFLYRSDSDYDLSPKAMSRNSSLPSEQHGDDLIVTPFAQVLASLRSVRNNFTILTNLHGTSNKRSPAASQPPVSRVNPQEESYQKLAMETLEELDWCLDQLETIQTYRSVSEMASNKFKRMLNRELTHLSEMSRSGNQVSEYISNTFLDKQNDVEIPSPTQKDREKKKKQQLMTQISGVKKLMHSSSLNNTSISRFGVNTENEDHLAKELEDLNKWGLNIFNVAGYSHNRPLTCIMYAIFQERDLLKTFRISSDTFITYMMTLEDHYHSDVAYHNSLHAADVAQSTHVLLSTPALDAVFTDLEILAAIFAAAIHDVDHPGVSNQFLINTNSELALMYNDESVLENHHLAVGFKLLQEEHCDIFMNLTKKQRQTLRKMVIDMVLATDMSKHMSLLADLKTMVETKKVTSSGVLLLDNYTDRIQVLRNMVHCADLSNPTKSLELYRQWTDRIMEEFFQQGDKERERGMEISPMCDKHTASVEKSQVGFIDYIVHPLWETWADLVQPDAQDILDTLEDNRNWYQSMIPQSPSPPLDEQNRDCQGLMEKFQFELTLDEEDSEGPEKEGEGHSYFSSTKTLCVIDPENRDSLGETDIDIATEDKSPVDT
In general terms: Quantitative high-throughput screening tests each substance at several concentrations.

Assay [8] addresses Guanine nucleotide-binding protein G(i) subunit alpha-1 (Homo sapiens) (UniProt P63096). Description: qHTS Assay for Inhibitors of RGS12 GoLoco Motif Activity (Green Fluorophore) (AID 879).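 Further: 0% = labeled peptide with Gαi1 and full inhibition = labeled peptide alone without protein; negative values mean loss of peptide binding seen as reduced polarization.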 A digest of the protocol: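 A drop in FITC polarization marked displacement of the FITC-tagged RGS12 GoLoco peptide (10 nM) from Gαi1 (50 nM). Compounds were incubated 10 min at room temperature in Tris pH 7.5 buffer containing 150 mM NaCl, 0.1 mM GDP and 0.05% NP40; unlabeled peptide titration served as control.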

Assay [9] has as its target Cytochrome P450 2C9 (Homo sapiens) (UniProt P11712). Briefly: qHTS Assay for Inhibitors and Substrates of Cytochrome P450 2C9 (AID 883). Further: on the % scale 0 is the no-effect control and ±100 the full control effect; nearly all actives have a fitted effect of over 60% in size. The procedure, abridged: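 Luminescent read-out of deoxyluciferin hydroxylation, normalized to 57uM sulphaphenazole (AC100). Reaction: 10nM enzyme, 100uM Luciferin-H (equal to KM), 25mM KPO4, 10 min compound preincubation, then 60 min with NADPH regeneration, both at 37C.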

In assay [10] the target is Cytochrome P450 3A4 (Homo sapiens) (UniProt P08684). Briefly: qHTS Assay for Activators of Cytochrome P450 3A4 (AID 885). Further: nearly all actives have a fitted effect of over 65% in size. A digest of the protocol:
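Luminescent readout of luciferin formed from 25 uM Luciferin-PPXE (KM level) by 20 nM CYP3A4 in 200 mM KPO4, with 60 min NADPH-driven reaction at room temperature after 10 min compound exposure. Ketoconazole (57 uM) defined 100% inhibition.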

In assay [11] the target is Cytochrome P450 2D6 (Homo sapiens) (UniProt P10635). Briefly: qHTS Assay for Inhibitors and Substrates of Cytochrome P450 2D6 (AID 891). Further: potency means the concentration at half of the fitted maximal effect; nearly all actives have a fitted effect of over 60% in size. The procedure, abridged:
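Luminescent read-out of luciferin formed by 5 nM human CYP2D6 demethylating 30 uM Luciferin-ME EGE (Km level) over 60 min at room temperature after NADPH regeneration addition. Data normalized to full inhibition by 1.43 uM quinidine.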

A short description of assay [12]: qHTS Assay for Identification of Small Molecule Agonists for Hypoxia Response Element Signaling Pathway (AID 914; active means well fitted activation curve with a large enough effect in the signal ratio, with a control signal flat, not every such curve was filed as active; the % refers to the signal ratio; further: % of control where 0% means no effect). The conditions noted are these: ME-180 (cervical carcinoma) HRE-bla reporter, beta-lactamase ratio, CoCl2, 17 h; activation: stronger effect = higher value. The procedure, abridged:
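Read-out: CCF4 FRET ratio of 460nm to 530nm emission (excitation 405nm) after 2.5 hours at room temperature, taken from HRE-bla ME-180 cells that had been exposed to compound and EC50 CoCl2 for 17 hours.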

Assay [13] is described as follows: qHTS Assay for Identification of Small Molecule Agonists for Thrombopoietin (TPO) Signaling Pathway (AID 917). Further: on the % scale 0 is the no-effect control and ±100 the full control effect. The procedure, abridged: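 Cell-based luciferase reporter screen. Mouse Ba/F3 line stably expressing human TPO receptor; IL-3 removed overnight before plating. Co-treatment with compound and EC50 TPO (26 pM), 24 hrs at 37 C, then luminescence.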
Assay [14] addresses Muscarinic acetylcholine receptor M1 (Rattus norvegicus) (UniProt P08482). Description: qHTS Assay for Antagonists of Acetylcholine Muscarinic M1 Receptor: Kinetic Measurement of Intracellular Calcium Response (AID 943). Further: potency means the concentration at half of the fitted maximal effect; nearly all actives have a fitted effect of over 75% in size. A digest of the protocol:
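Antagonism is measured as inhibition of the carbachol-evoked calcium rise in CHO cells transfected with rat M1. Cells are dye-loaded, exposed to compound for 10 min, then stimulated with 100 nM carbachol (EC80).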

The target in assay [15] is Pyruvate kinase (Leishmania mexicana) (UniProt Q27686). Briefly: qHTS Validation Assay for Inhibitors of Leishmania Mexicana Pyruvate Kinase (AID 945).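 Further: 0% = DMSO only neutral control wells.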 The procedure, abridged: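 Substrate mix (0.5 mM PEP, 0.1 mM ADP, 7 mM MgCl2, 50 mM KCl, pH 7.2 imidazole) received compound by pin tool, then 0.2 nM LmPYK E451W. After 1 h at room temperature, PKLight was added and luminescence measured.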
Pyruvate kinase (Leishmania mexicana), sequence (Q27686 2-499 E452W): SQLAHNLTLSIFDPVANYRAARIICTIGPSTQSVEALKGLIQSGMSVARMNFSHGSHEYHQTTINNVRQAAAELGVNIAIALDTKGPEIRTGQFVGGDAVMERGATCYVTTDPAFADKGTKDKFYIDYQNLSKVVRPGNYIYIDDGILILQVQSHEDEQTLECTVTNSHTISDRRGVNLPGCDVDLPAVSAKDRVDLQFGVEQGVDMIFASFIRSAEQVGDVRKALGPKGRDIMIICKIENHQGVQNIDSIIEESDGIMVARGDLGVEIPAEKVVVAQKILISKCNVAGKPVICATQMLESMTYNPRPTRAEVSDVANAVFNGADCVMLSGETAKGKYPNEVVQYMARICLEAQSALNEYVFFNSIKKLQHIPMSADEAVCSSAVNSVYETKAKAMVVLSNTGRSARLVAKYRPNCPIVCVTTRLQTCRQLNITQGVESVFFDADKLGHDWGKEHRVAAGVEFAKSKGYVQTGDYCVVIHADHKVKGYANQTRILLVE

The target in assay [16] is Pyruvate kinase PKM (Homo sapiens) (UniProt P14618). Briefly: qHTS Assay for Activators of Human Muscle Pyruvate Kinase (AID 954; active means well fitted curve in the direction sought with a large enough effect, not every such curve was filed as active;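 further: 0% = uninhibited enzyme and -100% = no enzyme or full thiadiazolimine inhibition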). The procedure, abridged:
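ATP production by PKM2 detected via luciferase luminescence after 1 h room-temperature reaction (0.1 nM enzyme, PEP at Km 0.5 mM, ADP 0.1 mM, pH 7.2 imidazole buffer). Inhibition scaled to no-enzyme control; activation referenced to 0.3 nM enzyme wells.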

The target in assay [17] is Alpha-galactosidase A (Homo sapiens) (UniProt P06280). Briefly: Counterscreen for Glucocerebrosidase Inhibitors: qHTS Assay for Human alpha-Galactosidase at pH 4.5 (AID 992). Further: 0% is about no effect. A digest of the protocol: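 Fluorogenic 1536-well qHTS at pH 4.5 (citrate, Tween-20): 2 nM enzyme, 80 uM 4-MU-alpha-galactoside, 20 min room temperature, NaOH/glycine stop. Titration 0.7 nM to 77 uM, data normalized to no-enzyme and full-activity controls, Hill-fitted AC50.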
Alpha-galactosidase A (Homo sapiens), sequence (P06280 whole entry, looked up): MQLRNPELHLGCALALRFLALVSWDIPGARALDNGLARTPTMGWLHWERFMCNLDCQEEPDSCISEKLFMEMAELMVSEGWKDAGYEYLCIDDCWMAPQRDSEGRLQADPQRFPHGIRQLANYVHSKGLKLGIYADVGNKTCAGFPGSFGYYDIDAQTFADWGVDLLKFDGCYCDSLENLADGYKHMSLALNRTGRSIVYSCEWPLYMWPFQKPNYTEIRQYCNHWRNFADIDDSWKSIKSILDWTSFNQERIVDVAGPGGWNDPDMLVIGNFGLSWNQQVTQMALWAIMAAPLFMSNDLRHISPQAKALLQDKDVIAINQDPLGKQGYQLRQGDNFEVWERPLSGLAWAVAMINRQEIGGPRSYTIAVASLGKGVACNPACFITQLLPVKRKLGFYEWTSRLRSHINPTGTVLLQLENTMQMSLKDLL
(In general: Counterscreens check selectivity or assay interference.)

Assay [18] concerns the target alpha-glucosidase (Oryza sativa, rice) (UniProt Q653V4). Description: Counterscreen for Glucocerebrosidase Inhibitors: qHTS Assay for Rice alpha-Glucosidase at pH 5.0 (AID 997).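 Further: 0% = full activity with enzyme and -100% = basal without enzyme.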 A digest of the protocol:
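Endpoint fluorogenic assay at pH 5.0: compounds (0.7 nM to 77 uM) titrated against 4 nM rice enzyme and 400 uM 4-MU-alpha-glucoside for 20 min at room temperature; NaOH/glycine stop, read ex 365/em 440 nm, Hill-fitted AC50.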

A number with no mark means an inactive call. Records with an inconclusive call do not appear. Active and inactive are the calls of the source. Unless noted, the call rests on the fitted dose curve; in most records, active means well fitted curve in the direction sought with a large enough effect; inconclusive means small, poorly fitted or top-dose-only effect, or another doubt; inactive means no such curve, though single readings can be large; an effect the other way counts as inactive or inconclusive.

Cytochrome P450 3A4 (Homo sapiens), sequence (P08684 whole entry, looked up): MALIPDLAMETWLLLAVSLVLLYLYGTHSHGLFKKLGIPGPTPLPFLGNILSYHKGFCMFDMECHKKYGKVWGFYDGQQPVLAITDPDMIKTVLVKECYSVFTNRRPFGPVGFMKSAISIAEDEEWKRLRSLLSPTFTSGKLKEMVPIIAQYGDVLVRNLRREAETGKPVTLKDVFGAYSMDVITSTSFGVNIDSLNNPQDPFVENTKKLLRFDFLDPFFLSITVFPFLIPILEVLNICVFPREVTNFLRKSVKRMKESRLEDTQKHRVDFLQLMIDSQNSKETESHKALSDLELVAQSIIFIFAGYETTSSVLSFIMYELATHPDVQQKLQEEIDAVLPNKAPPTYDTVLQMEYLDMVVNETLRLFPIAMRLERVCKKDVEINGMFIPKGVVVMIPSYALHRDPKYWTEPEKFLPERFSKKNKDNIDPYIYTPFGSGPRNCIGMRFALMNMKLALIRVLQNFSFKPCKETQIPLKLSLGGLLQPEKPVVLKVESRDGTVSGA
Cytochrome P450 2C9 (Homo sapiens), sequence (P11712 whole entry, looked up): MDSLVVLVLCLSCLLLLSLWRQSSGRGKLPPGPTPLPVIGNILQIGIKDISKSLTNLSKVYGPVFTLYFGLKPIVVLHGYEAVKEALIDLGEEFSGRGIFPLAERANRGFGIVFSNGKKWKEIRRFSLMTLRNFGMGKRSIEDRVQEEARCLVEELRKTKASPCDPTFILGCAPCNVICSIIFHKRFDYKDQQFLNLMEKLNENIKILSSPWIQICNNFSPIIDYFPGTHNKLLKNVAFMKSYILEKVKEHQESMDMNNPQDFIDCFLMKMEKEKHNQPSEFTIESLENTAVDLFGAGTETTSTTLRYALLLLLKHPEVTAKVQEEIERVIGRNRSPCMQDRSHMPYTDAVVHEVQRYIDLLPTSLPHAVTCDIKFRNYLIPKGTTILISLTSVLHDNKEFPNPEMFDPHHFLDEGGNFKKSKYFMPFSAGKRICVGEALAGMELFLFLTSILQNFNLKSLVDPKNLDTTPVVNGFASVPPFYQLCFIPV
Pyruvate kinase PKM (Homo sapiens), sequence (P14618 whole entry, looked up): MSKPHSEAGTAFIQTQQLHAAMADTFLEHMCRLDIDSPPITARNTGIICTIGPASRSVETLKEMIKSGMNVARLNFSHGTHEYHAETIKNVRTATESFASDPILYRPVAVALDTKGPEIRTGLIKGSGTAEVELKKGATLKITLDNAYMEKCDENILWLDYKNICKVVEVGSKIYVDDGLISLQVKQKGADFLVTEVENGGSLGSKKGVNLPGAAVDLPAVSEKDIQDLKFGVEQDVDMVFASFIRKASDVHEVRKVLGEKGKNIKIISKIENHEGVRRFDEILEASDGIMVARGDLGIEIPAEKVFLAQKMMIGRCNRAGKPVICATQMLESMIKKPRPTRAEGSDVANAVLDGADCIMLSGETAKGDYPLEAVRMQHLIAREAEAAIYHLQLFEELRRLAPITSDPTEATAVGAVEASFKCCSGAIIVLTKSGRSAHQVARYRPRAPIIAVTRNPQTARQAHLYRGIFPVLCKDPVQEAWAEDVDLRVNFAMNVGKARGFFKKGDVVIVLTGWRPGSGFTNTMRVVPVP
Cytochrome P450 2D6 (Homo sapiens), sequence (P10635 whole entry, looked up): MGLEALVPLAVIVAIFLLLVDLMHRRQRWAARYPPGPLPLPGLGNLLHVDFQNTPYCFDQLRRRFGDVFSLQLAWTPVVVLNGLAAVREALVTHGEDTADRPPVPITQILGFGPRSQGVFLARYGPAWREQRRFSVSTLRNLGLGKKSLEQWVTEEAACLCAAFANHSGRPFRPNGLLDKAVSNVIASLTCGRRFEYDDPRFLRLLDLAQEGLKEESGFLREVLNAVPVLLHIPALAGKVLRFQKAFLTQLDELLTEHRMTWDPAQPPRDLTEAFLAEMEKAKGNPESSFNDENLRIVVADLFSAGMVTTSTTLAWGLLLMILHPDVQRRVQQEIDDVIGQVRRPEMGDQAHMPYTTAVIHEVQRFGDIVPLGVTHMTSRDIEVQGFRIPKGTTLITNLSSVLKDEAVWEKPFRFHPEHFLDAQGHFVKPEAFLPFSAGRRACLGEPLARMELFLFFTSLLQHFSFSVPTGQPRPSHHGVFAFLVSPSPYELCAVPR

As to `CCCCN1CCC(COC(=O)c2cc(Cl)c(N)c3c2OCCO3)CC1`, the activity change, negative = inhibition in assay [1] is -2.87% [at 38 µM]. Moreover, the Potency in assay [2] was 12.6 µM (active); in [4] it was over 46 µM; in assay [5] it was over 46 µM; in [11] it was 1.26 µM (active); in assay [14], 5.62 µM (active). For the same compound, the outcome in assay [3], in assay [10], in [13], in assay [15], in assay [16] and in assay [17] was inactive. Further, in [18], the outcome was inactive. The Potency entry in assay [6], in assay [7], in assay [8] and in assay [9] was “inactive” in each case. The activation in assay [12] was 7.22%.

For the origin of these results see PubChem BioAssay (NCATS).
